In PubChem BioAssay (NCI):
Values joined by “and” are separate entries in the source; they are usually repeats but may differ in a detail not shown here. Equal values may be shown once. This is part of a sample that, as a whole, favours compounds with a hit. Of some 83,000 tested, about 20% had one in any assay.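 96-well plates, one dose, 48 hours. Percent growth reported; active if below 10.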 Active and inactive are the calls of the source.

Legend:
Experiment in all cases: NCI-60 one-dose screen, 48 h (100 = growth as untreated, 0 = no growth, -100 = all killed)
NCI-H23 lung = details: 10 µM
NCI-H226 lung = details: 10 µM
HOP-62 NSCLC = details: 10 µM
NCI-H460 lung = details: 10 µM
HOP-92 NSCLC = details: 10 µM
NCI-H522 lung = details: 10 µM unless noted
A549/ATCC NSCLC = details: 10 µM
786-0 renal = details: 10 µM
COLO 205 colon = details: 10 µM
NCI-H322M lung = details: 10 µM

| Structure (SMILES) | growth (NCI-H23 lung) | growth (NCI-H226 lung) | growth (HOP-62 NSCLC) | growth (NCI-H460 lung) | growth (HOP-92 NSCLC) | growth (NCI-H522 lung) | growth (A549/ATCC NSCLC) | growth (786-0 renal) | growth (COLO 205 colon) | growth (NCI-H322M lung) |
| --- | --- | --- | --- | --- | --- | --- | --- | --- | --- | --- |
| COc1c(O)cc2oc3cc(O)c(CC=C(C)C)c(O)c3c(=O)c2c1CC=C(C)C | 54.6% (inactive) | 72.9% (inactive) | 75.7% (inactive) | 28.4% (inactive) | 77% (inactive) | 60.4% (inactive) | 54.3% (inactive) | 78.4% (inactive) | 95.2% (inactive) | – |
| O=[N+]([O-])C1=C(c2ccccc2)SC=C(c2ccccc2)S1 | 79.3% (inactive) | 74% (inactive) | 74.1% (inactive) | 67.3% (inactive) | 65.9% (inactive) | 42% (inactive) | 62.4% (inactive) | 95.4% (inactive) | 86.9% (inactive) | – |
| O=C(/C=C/c1cccnc1)c1ccccc1 | 96.6% (inactive) | 96.6% (inactive) | 108% (inactive) | 87.6% (inactive) | 84% (inactive) | -44.2% (active) | 99.3% (inactive) | 93.7% (inactive) | 101% (inactive) | – |
| Nc1c2ccccc2nc2ccccc12 | 11.5% (inactive) and 41.9% (inactive) and 38.5% (inactive) | 2.61% (active) and 38.7% (inactive) and 40.4% (inactive) | 11.3% (inactive) and 52.2% (inactive) and 47.3% (inactive) | -11.2% (active) and 2.59% (active) and 12% (inactive) | 69.1% (inactive) and 2.79% (active) | -49% (active) and -11.2% (active) and 30.2% (inactive) | -5.72% (active) and 20.6% (inactive) and 28.6% (inactive) | 25.5% (inactive) and 34.8% (inactive) and 50% (inactive) | -73.8% (active) and 7.85% (active) and 12.6% (inactive) | – |
| O=C1C=C(O)c2ccccc2C1=O.[Ag] | 91.8% (inactive) | – | 98.3% (inactive) | 94.7% (inactive) | – | -34.4% (active) | – | 104% (inactive) | 78.8% (inactive) | 99% (inactive) |
| OCC1OC(n2cnc3c(=S)nc[nH]c32)C(O)C1O (configuration not stated) | 104% (inactive) and 71.8% (inactive) | 100% (inactive) and 63.7% (inactive) | 115% (inactive) and 53.9% (inactive) | 113% (inactive) and 62% (inactive) | 56.6% (inactive) and 61.8% (inactive) | 77.3% (inactive) and 3.94% (active) | 99.6% (inactive) and 101% (inactive) | 100% (inactive) and 35.1% (inactive) | 116% (inactive) and 47.5% (inactive) | – |
| CS(=O)(=O)OC1CC(n2ccc(=O)[nH]c2=O)OC1COC(c1ccccc1)(c1ccccc1)c1ccccc1 (configuration not stated) | 106% (inactive) | 104% (inactive) | 106% (inactive) | 112% (inactive) | – | 86.1% (inactive) | 101% (inactive) | – | – | – |
| Cc1nc(N=C(N)N)nc2ccc3ccccc3c12 | 27.6% (inactive) | 25.8% (inactive) | -14% (active) | -44.4% (active) | -25.5% (active) | -35.1% (active) | 20.6% (inactive) | 10.8% (inactive) | -16.4% (active) | – |
